Measurements reported in PubChem BioAssay.

Tests used:
[1] = system: Botulinum neurotoxin type F light chain protease (Clostridium botulinum); assay: Clostridium botulinum type F light chain protease inhibitors, microsphere substrate cleavage, validation (AID 588459); details: multiplex microsphere protease substrate cleavage assay, flow cytometry; at 10 µM; active compounds read high
[2] = molecular target: Botulinum neurotoxin type A (Clostridium botulinum) (UniProt P0DPI0); assay: BoNT/A light chain protease inhibitors, biochemical, multiplex microsphere flow cytometry, validation set (AID 588460); details: at 10 µM, active compounds read high
[3] = molecular target: Lethal factor (Bacillus anthracis) (UniProt P15917); assay: Bacillus anthracis lethal factor inhibition, microsphere flow cytometry protease assay, validation at 10 µM (AID 588461); details: multiplex microsphere protease cleavage assay, active compounds read high

Measured: inhibition

Botulinum neurotoxin type A (Clostridium botulinum), sequence (P0DPI0 whole entry, looked up): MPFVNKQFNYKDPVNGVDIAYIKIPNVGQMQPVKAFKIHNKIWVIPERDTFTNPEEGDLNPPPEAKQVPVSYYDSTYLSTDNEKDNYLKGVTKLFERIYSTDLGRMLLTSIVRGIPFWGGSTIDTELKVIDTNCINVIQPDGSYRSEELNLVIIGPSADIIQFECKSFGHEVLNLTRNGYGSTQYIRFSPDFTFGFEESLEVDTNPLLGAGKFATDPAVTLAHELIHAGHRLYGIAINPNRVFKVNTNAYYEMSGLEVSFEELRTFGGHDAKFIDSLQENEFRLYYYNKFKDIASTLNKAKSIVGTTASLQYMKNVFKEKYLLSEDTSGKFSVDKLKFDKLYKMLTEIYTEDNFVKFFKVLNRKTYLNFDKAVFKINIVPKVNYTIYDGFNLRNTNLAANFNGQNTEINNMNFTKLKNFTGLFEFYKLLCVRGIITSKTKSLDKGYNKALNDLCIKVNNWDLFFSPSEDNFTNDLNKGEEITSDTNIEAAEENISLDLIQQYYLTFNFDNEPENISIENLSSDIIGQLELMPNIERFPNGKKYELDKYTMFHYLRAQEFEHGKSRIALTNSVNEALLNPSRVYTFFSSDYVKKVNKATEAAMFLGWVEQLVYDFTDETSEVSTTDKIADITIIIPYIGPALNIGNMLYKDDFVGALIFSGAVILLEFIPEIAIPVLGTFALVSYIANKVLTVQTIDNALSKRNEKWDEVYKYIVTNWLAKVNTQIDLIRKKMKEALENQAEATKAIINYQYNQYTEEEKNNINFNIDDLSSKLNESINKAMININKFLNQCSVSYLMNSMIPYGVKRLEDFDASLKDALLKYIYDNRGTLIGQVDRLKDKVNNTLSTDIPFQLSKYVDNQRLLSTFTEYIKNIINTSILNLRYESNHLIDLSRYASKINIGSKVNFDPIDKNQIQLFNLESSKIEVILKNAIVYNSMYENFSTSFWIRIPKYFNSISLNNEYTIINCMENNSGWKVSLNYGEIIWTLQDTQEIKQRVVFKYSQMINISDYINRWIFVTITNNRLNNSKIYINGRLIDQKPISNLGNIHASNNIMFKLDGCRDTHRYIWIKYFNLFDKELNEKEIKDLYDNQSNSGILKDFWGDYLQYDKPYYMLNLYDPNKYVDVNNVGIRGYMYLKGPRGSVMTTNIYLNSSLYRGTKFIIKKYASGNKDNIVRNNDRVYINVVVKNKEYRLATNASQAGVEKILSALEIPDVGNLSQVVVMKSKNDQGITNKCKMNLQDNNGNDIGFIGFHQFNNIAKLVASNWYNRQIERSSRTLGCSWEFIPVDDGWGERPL
Lethal factor (Bacillus anthracis), sequence (P15917 whole entry, looked up): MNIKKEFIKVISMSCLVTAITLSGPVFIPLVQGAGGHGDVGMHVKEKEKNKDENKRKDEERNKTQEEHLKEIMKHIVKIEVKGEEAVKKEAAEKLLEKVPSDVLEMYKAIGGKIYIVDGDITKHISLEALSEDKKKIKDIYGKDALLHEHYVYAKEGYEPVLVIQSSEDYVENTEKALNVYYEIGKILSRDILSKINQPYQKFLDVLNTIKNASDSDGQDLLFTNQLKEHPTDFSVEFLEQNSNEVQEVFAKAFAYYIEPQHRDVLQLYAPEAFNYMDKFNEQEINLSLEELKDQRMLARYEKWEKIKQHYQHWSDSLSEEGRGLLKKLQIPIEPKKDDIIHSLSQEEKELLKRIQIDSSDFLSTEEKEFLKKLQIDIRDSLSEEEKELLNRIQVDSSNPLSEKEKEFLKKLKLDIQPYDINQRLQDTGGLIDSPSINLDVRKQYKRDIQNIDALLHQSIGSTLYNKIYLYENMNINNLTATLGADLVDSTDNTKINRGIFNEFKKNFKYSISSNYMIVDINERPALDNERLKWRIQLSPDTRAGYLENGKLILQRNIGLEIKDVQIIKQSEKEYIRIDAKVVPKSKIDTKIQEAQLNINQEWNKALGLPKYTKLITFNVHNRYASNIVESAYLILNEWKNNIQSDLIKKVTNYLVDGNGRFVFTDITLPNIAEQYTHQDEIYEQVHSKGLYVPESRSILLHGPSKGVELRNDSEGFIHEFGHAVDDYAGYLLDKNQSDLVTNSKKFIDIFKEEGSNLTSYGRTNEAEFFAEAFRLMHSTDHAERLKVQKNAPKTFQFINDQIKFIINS

CC1(C)O[C@@H]2C[C@H]3[C@@H]4C[C@H](F)C5=CC(=O)CC[C@]5(C)[C@H]4[C@@H](O)C[C@]3(C)[C@]2(C(=O)CO)O1
inactive: [1] 1.1% | [2] -0.8% | [3] 10.7%

CCc1nc2ccccc2c(NC(=O)CN2CC(C)CC(C)C2)c1C (stereo not drawn)
inactive: [1] -2% | [2] 0.8% | [3] 0.9%

CC1(C)CC(=O)c2c(nc3ccccc3c2N)C1
inactive: [1] 1% | [2] -0.5% | [3] 7.9%

NC(N)=N/N=C/c1cccc(Cl)c1Cl
inactive: [1] 0.9% | [2] 1.3% | [3] -3.3%

C=CCc1ccccc1OCC(O)CNC(C)C (stereo not drawn)
inactive: [1] -1% | [2] 0.4% | [3] -6.5%

NS(=O)(=O)c1cc2c(cc1Cl)NCNS2(=O)=O
inactive: [1] -3.8% | [2] -2.4% | [3] -4.7%

CC(=O)[C@H]1CC[C@H]2[C@@H]3C[C@H](C)C4=CC(=O)CC[C@]4(C)[C@H]3[C@@H](O)C[C@]12C
inactive: [1] 5.1% | [2] 0.9% | [3] -8.6%

Cc1oc2cc(O)cc(O)c2c(=O)c1-c1ccc2c(c1)OCCCO2
inactive: [1] 1.4% | [2] -0.4% | [3] -5.8%

Cc1ncc([N+](=O)[O-])n1CC(C)O (stereo not drawn)
inactive: [1] -0.2% | [2] 1.1% | [3] 0.3%

COC(=O)c1ccccc1NC(=O)NCc1ccccc1
inactive: [1] 2.7% | [2] 0.1% | [3] 0.8%

CCCNCC(O)COc1ccccc1C(=O)CCc1ccccc1 (stereo not drawn)
inactive: [1] 1.5% | [2] 0% | [3] -1.2%
